# Experimental data from PubChem BioAssay.
# Activity calls are given as the source filed them. Cut-off read from the data, not from the text of the source: active = fold change permeability below about 0.7 or above about 1.3; inactive = in between.
# Test: modulators of brain endothelial barrier permeability, primary screen, cell-based, FITC-avidin fluorescence, HTS (AID 1963498); note: test concentration not given here
# Settings: actives lie on both sides
row,Structure (SMILES),fold change permeability
1,CN1CCC(=C2c3ccccc3CCn3c(C=O)cnc32)CC1,1 (inactive)
2,O=C1c2c(O)ccc(O)c2C(=O)c2c(NCCNCCO)ccc(NCCNCCO)c21,0.8 (inactive)
3,CSc1ccc2c(c1)N(CCC1CCCCN1C)c1ccccc1S2 (centres undefined),1.4 (active)
4,Cc1ncc(-c2c[nH]c3ccccc23)o1,1.2 (inactive)
5,CCCCCCCC/C=C\CCCCCCCC(=O)O,0.9 (inactive)
6,CC(C)(C)NCC(O)c1cc(O)cc(O)c1 (centres undefined),0.8 (inactive)
7,NC(=O)c1cnccn1,0.9 (inactive)
8,N[C@H](C(=O)O)c1cc(O)cc(O)c1,1.2 (inactive)
9,Nc1ncnc2c1c(-c1ccc(Oc3ccccc3)cc1)cn2C1CCCC1,1.6 (active)
10,CN(C)c1nc(N(C)C)nc(N(C)C)n1,1.1 (inactive)
11,Fc1ccc(NC(=S)NCCCn2ccnc2)c(F)c1,0.9 (inactive)
12,Cc1cc(Nc2cc(N3CCN(C)CC3)nc(Sc3ccc(NC(=O)C4CC4)cc3)n2)n[nH]1,1.6 (active)
13,c1ccc(-c2cnn3cc(-c4ccc(OCCN5CCOCC5)cc4)cnc23)cc1,1.2 (inactive)
14,O=c1c(O)c(-c2ccc(O)cc2O)oc2cc(O)cc(O)c12,0.7 (active)
15,O=c1[nH]cnc2[nH]ncc12,1 (inactive)
16,CN1Cc2c(N)cccc2C(c2ccccc2)C1 (centres undefined),1 (inactive)
17,N[C@@H](CCC(=O)N[C@@H](CSN=O)C(=O)NCC(=O)O)C(=O)O,0.8 (inactive)
18,CC(C)NCC(O)c1ccc(O)c(O)c1 (centres undefined),1.4 (active)
19,Cn1c(=O)c2c(nc(/C=C/c3cccc(Cl)c3)n2C)n(C)c1=O,1.6 (active)
20,Oc1ccccc1-c1cc(-c2ccccc2F)[nH]n1,1 (inactive)

row,Structure (SMILES),fold change permeability
1,O=C(c1ccc(OCCCc2cnc[nH]2)cc1)C1CC1,1 (inactive)
2,CC(C)c1cc(/C=C(\C#N)C(=O)NCCCc2ccccc2)cc(C(C)C)c1O,0.8 (inactive)
3,C[C@@H](O)[C@H]1C(=O)N2C(C(=O)O)=C(SCCN=CN)C[C@H]12,0.8 (inactive)
4,Cn1c(CNc2ccc(C(=N)N)cc2)nc2cc(C(=O)N(CCC(=O)O)c3ccccn3)ccc21,1.1 (inactive)
5,NC(=O)c1sc(-c2ccsc2)cc1N,0.9 (inactive)
6,O=C(c1ccc(F)cc1)C1CCN(CCn2c(=O)[nH]c3ccccc3c2=O)CC1,1.2 (inactive)
7,CC1CNCCN1S(=O)(=O)c1cccc2cnccc12 (centres undefined),1.1 (inactive)
8,CC(C)Cc1ccc(C(C)C(=O)O)cc1 (centres undefined),2 (active)
9,O[Si](CCCN1CCCCC1)(c1ccc(F)cc1)C1CCCCC1 (centres undefined),1.4 (active)
10,CC(C)c1cccc(C(C)C)c1N1C(=O)c2ccc(O)cc2C1=O,1.6 (active)
11,CN1CCN2c3ccccc3Cc3ccccc3C2C1 (centres undefined),1.1 (inactive)
12,Cc1cc(C)cc(NC(=O)CN(c2cc([N+](=O)[O-])ccc2C)S(C)(=O)=O)c1,1.5 (active)
13,O=c1cc2c(=O)oc3cc(O)c(O)oc3c2c(O)c1O,1.9 (active)
14,N=c1ccn2c(n1)O[C@H]1[C@H](O)[C@@H](CO)O[C@H]12,1.1 (inactive)
15,Cc1cc(CN2CCN(c3c(Br)cnc4nc(-c5ccc(N6CCN(C)CC6)cc5)[nH]c34)CC2)no1,1.4 (active)
16,CCOC(=O)[C@@H](N)Cc1ccc(O)c(O)c1,0.9 (inactive)
17,CCCCCN=C(N)N/N=C/c1c[nH]c2ccc(OC)cc12,0.9 (inactive)
18,CCN1C(=O)C=CC1=O,1 (inactive)
19,CCCCC1C(=O)N(c2ccccc2)N(c2ccccc2)C1=O,0.9 (inactive)
